Experimental data taken from PubChem BioAssay (NCI).
About 83,000 compounds went through this panel and 20% of them were active in at least one assay; those are over-represented in the sample as a whole.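 Plates (96-well) were seeded with cells, treated with compound at one concentration, and incubated for 48 hours before percent growth was determined.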 Unmarked numbers belong to inactive results. Calls of active or inactive are those of the source. The calls were made as follows: active = growth percent below 10; inactive = the rest.

How the values were obtained:
Test in all cases: NCI-60 one-dose screen, 48 h (100 = growth as untreated, 0 = no growth, -100 = all killed)
Conditions in all cases: 10 µM unless noted
T-47D breast = system: T-47D breast
BT-549 breast = system: BT-549 breast
MDA-MB-435 melanoma = system: MDA-MB-435 melanoma
SW-620 colon = system: SW-620 colon
MCF7 breast = system: MCF7 breast
HCT-116 colon = system: HCT-116 colon
HCC-2998 colon = system: HCC-2998 colon
KM12 colon = system: KM12 colon

Row | SMILES | growth (T-47D breast) | growth (BT-549 breast) | growth (MDA-MB-435 melanoma) | growth (SW-620 colon) | growth (MCF7 breast) | growth (HCT-116 colon) | growth (HCC-2998 colon) | growth (KM12 colon)
1 | Cc1cc2c(cc1C)[n+](Cc1ccc3ccccc3c1)cn2Cc1ccc2ccccc2c1 | -56.4% (active) | -86.9% (active) | -82.8% (active) | -84.1% (active) | -67.7% (active) | -96.4% (active) | -69.6% (active) | -85.3% (active)
2 | CCN(CC)c1ccc(/C=C/C(=O)c2cccc(NS(C)(=O)=O)c2)cc1 | 44.3% | 58.3% | 22.7% | 22.1% | 22.8% | 25.8% | 23.2% | 17.1%
3 | C[C@]12CC[C@H](O)CC1=CC[C@@H]1[C@@H]2CC[C@]2(C)C(c3cccnc3)=CC[C@@H]12 | 55.6% | 59.5% | 19.8% | 72.7% | 61.4% | 58.7% | 74.6% | 52.8%
4 | OCCCc1n(Cc2ccc3ccccc3c2)c2ccccc2[n+]1Cc1ccc2ccccc2c1 | 13.2% | 5.33% (active) | 0.65% (active) | 19.3% | 9.45% (active) | 10.4% | 12.5% | -20.9% (active)
5 | CC(C)=CCCC(C)c1ccc(C)c2c1OCN(CC1CCNCC1)C2 (stereo not given) | -94.4% (active) | 55.8% | 14.7% | 28% | 36.6% | -37.2% (active) | -82.1% (active) | 38.4%
6 | COc1cc(/C=C/C(=O)CC(=O)/C=C/c2ccc(OC(=O)CCNC34CC5CC(CC(C5)C3)C4)c(OC)c2)ccc1OC(=O)CCNC12CC3CC(CC(C3)C1)C2 | 50.8% | -10.7% (active) | -31.2% (active) | 8.69% (active) | 17.8% | -0.854% (active) | 34.1% | 5.79% (active)
7 | COc1ccc(C2CC(c3ccc4c(c3)OCO4)=NN2C=O)cc1 (stereo not given) | 99.2% | 89.1% | 110% | 104% | 98.6% | 96.4% | 102% | 105%
8 | COc1cc(/C=C/C(=O)c2c(C)n([O-])c3ccc(Cl)cc3[n+]2=O)cc(OC)c1OC | 58.6% | 53.8% | 84.1% | 82.2% | 42.2% | 62.6% | 106% | 96.2%
9 | O=c1c2c(=NCCCN3CCCC3)cc3c(=O)n(CCCN4CCCC4)c(=O)c4c(NCCCN5CCCC5)cc(c(O)n1CCCN1CCCC1)c2c4-3 | -6.25% (active) | -29.9% (active) | -62.4% (active) | -3.24% (active) | 0.241% (active) | 2.72% (active) | -43.1% (active) | 0.818% (active)
10 | N#CC1c2ccccc2C=CN1C(=O)N(c1ccccc1)c1ccccc1 (stereo not given) | -1.33% (active) | 74.1% | 58.7% | 21.8% | 49.9% | 26.5% | 96.8% | 102%
11 | C/C(=C\CCc1ccoc1)CC/C=C(\C)CCCNc1ccc(F)cc1 | 77.8% | 97.1% | 99.2% | 90.6% | 92.8% | 85.2% | 111% | 96.3%
12 | O=C(O)CNC(=O)C1(N2C(=O)c3ccccc3C2=O)CCCC1 | 102% | 101% | 96.3% | 110% | 92% | 103% | 104% | 118%
13 | COCCCNS(=O)(=O)c1ncnc2nc[nH]c12 | 105% | 123% | 107% | 101% | 112% | 93.5% | 102% | 95.7%
14 | COc1cnc2c(c1)C(=O)c1c-2n(CCCN2CCCC2)c(=O)c2cc(F)ccc12 | -4.54% (active) | -6.57% (active) | 16% | -33.2% (active) | 3.93% (active) | -77.3% (active) | 16.9% | -12.6% (active)
15 | CCCCCc1c(C)[nH]c(/C=C2\N=C(c3ccc[nH]3)C=C2Oc2ccccc2)c1C | -61.1% [100 µM] (active) | -97.1% [100 µM] (active) | -34.4% [100 µM] (active) | -54% [100 µM] (active) | -100% [100 µM] (active) | -4.84% [100 µM] (active) | -91.6% [100 µM] (active) | -81.7% [100 µM] (active)
16 | N#CSCC1CC(O)(c2ccccc2)C(c2ccccc2)C(c2ccc(Cl)cc2)O1 (stereo not given) | -35.3% (active) | -57.8% (active) | -65.2% (active) | -76.2% (active) | -51.5% (active) | -92.9% (active) | -86.2% (active) | -96% (active)
17 | CCSc1nc(-c2ccco2)n2nc(-c3ccco3)cc2n1 | 22.9% | 107% | 111% | 95.5% | 22.6% | 93.4% | 83.7% | 63.8%
18 | COc1cnc2c(c1)C(=O)c1c-2n(CCCn2ccnc2)c(=O)c2cc(F)ccc12 | -9.74% (active) | -11.2% (active) | -60.3% (active) | -45.2% (active) | 0.795% (active) | -49.9% (active) | 4.65% (active) | 0.0466% (active)
19 | COC(=O)Nc1ccc2ccc3c(NC(=O)OC)ccc4ccc1c2c43 (tested in a mixture with another compound) | 49.6% | 63.2% | -22.3% (active) | 39.4% | 31.4% | 21.7% | 57.9% | 32.7%
20 | COc1cc2c(cc1OC)C(CC1(O)CCCCC1)N(S(=O)(=O)c1ccc(C)cc1)CC2 (stereo not given) | 29.7% [100 µM] | -1.8% [100 µM] (active) | -23.1% [100 µM] (active) | 15.6% [100 µM] | 25.7% [100 µM] | 9.09% [100 µM] (active) | 39% [100 µM] | 4.08% [100 µM] (active)
21 | CNc1nc(NC2CCCC2)nc(Sc2ccc(OC)cc2)n1 | 27.3% [100 µM] | 7.66% [100 µM] (active) | 0.45% [100 µM] (active) | 21% [100 µM] | 30.9% [100 µM] | 0.657% [100 µM] (active) | 38% [100 µM] | 1.94% [100 µM] (active)
22 | FCc1ncc(-c2ccc(C(F)(F)F)cc2)c(NC2CCCCCC2)n1 | -10.9% [100 µM] (active) | -50.1% [100 µM] (active) | -6.34% [100 µM] (active) | 4.08% [100 µM] (active) | 1.01% [100 µM] (active) | -2.53% [100 µM] (active) | 13.4% [100 µM] | -59.8% [100 µM] (active)
23 | CC(C)CNc1nc(N=[N+]=[N-])nc(NCC(C)C)n1 | 48.6% [100 µM] | 56.9% [100 µM] | 55.6% [100 µM] | 81.9% [100 µM] | 52.4% [100 µM] | 42.9% [100 µM] | 79.4% [100 µM] | 53.6% [100 µM]
24 | NS(=O)(=O)c1ccc(-n2ncc3c(N/N=C/c4ccccc4)ncnc32)cc1 | 94.6% | 113% | 88.4% | 94.6% | 91% | 83.2% | 74.7% | 102%
25 | O=C1/C(=C/c2ccccc2Cl)CCc2ccccc21 | 105% | 108% | 95.4% | 110% | 87.9% | 99.5% | 102% | 108%
26 | O=C1Nc2ccc(Cl)cc2/C1=C/c1cccs1 | 16.9% | 95.4% | 105% | 103% | 44.6% | 99.2% | 77.6% | 86.8%
27 | Cc1[nH]cnc1/C=C1\SC(N2CCCCC2)=NC1=O | 104% | 105% | 108% | 107% | 108% | 106% | 101% | 114%
28 | Cc1ccc(C2=Nc3c(ccc4c(C)c(C)c(=O)oc34)OC2)cc1 | 89.8% | 94% | 104% | 108% | 115% | 95.5% | 96.1% | 97.8%
29 | COc1cc(Cl)cc(-c2nn(-c3cccc(NC(=O)c4cc(C(F)(F)F)cc(C(F)(F)F)c4)c3)cc2-c2ccncc2)c1 | 53.4% | 96.8% | 80% | 86.2% | 57.8% | 35.2% | 78.3% | 55.5%
30 | CC(=O)Nc1cc(C(c2ccccc2)c2ccccc2)cc(C(c2ccccc2)c2ccccc2)c1C | 24.9% | 55.5% | 63.9% | 52% | 41.3% | 8.02% (active) | 64.9% | 50.5%
